# Assay outcomes (PubChem)
# Hits are enriched below; roughly 2.2% of the tested compounds scored in any of these assays.
# IEC-6 cytotox = kills IEC-6 intestinal cells in KLF5 counter-screen; inhibition, % at 5 µM; IEC-6 cytotoxicity, luminescence viability; 290,000 tested, 0.78% active;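 note: 0% = plate median of test compound wells and 100% = cytotoxic reference compound wells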
# KLF5 inh = inhibitors of KLF5 expression; inhibition, % at 5 µM; DLD-1 KLF5 promoter-luciferase reporter, luminescence; 290,000 tested, 0.23% active;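 active = inhibition above a per-plate limit of that plate's mean compound inhibition plus 3 SD, cut at about 60% in these data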;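 note: 0% = DMSO wells and 100% = LY294002 at 200 µM; higher means less KLF5 promoter-driven luciferase light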
# Ba/F3 V617F tox = reduce viability of Ba/F3 cells dependent on JAK2V617F; inhibition, % at 5.6 µM; Ba/F3 EpoR-JAK2V617F viability, ATP luminescence; 220,000 tested, 1.1% active;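 active = inhibition above the campaign mean plus 3 SD over all tested compounds, cut at about 24% in these data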;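 note: cytokine-independent growth of Ba/F3 cells driven by EpoR plus mutant JAK2; 0% = DMSO-treated cells and 100% = JAK inhibitor I control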
# APP transl inh = APP translation inhibition. 190,000 tested, 0.82% active. inhibition, % at 2 µM. SH-SY5Y APP 5'UTR-luciferase reporter, luminescence;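 active = inhibition above a set limit, derived from the sample mean plus 3 SD, cut at about 45% in these data; inconclusive = one replicate passes the limit while the other fails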
# aSyn UTR inh = 5' untranslated region of α-synuclein, MLPCN primary screen | inhibition, % (tested at 7.5 µM) | 300,000 tested, 0.82% active | alpha-synuclein 5'UTR reporter, inhibitor activity; in the data active = inhibition above about 60%; inconclusive = no clear call, values can overlap the other calls;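 note: H4 neuroglioblastoma cells stably carrying SNCA 5'UTR luciferase fusion; 0% = DMSO wells and 100% = positive control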
# BaF3 parental = counter-screen for JAK2V617F inhibitors: parental Ba/F3 viability inhibitors; CellTiter-Glo ATP luminescence; inhibition, % at 5.6 µM; 220,000 tested, 1.1% active;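 active = inhibition above a per-campaign cutoff, the mean inhibition of all tested compounds plus 3 SD, cut at about 27% in these data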;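 note: 0% = DMSO wells and 100% = JAK Inhibitor I control wells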
# IEC-6 tox confirm = confirmation of cytotoxic compounds in rat IEC-6 intestinal epithelial cells; shares compounds with IEC-6 cytotox; IEC-6 rat intestinal epithelial viability, luminescence; inhibition, % at 5 µM; 1,900 tested, 63% active; AID 1907;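 note: 0% = vehicle and 100% = reference cytotoxic drug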
# An asterisk follows results filed as active; ? = inconclusive; / = not tested or not shown. Cut-off read from the data, not from the text of the source, unless noted: active = inhibition above about 22%; inactive = the rest.
SMILES,IEC-6 cytotox,KLF5 inh,Ba/F3 V617F tox,APP transl inh,aSyn UTR inh,BaF3 parental,IEC-6 tox confirm
CCn1c(=O)cc(OCC(=O)NCc2ccc(C)o2)c2ccccc21,22.6*,-9.3,2.0,7.7,25.4,5.6,13.1
O=C(Cc1ccc(S(=O)(=O)N2CCOCC2)s1)N(Cc1ccccc1)c1ccccc1,/,/,/,/,1.2,/,/
O=C(O)c1cc(N=Nc2c(O)ccc3ccccc23)cc(C(=O)O)c1,10.2,-9.2,-1.6,-10.1,/,-0.4,/
O=C(OCn1ncc(Br)c(Br)c1=O)c1ccccc1Cl,23.2*,8.5,39.9*,/,-40.2,37.3*,53.8*
O=C(NCc1ccc2c(c1)OCO2)c1nc(S(=O)(=O)Cc2ccccc2)ncc1Cl,24.0*,7.4,/,/,36.4,/,14.6
COc1cc(CNCCCN2CCOCC2)cc(Br)c1OCc1ccc(Cl)cc1,53.1*,-18.7,30.5*,9.6,-29.8,72.7*,45.6*
O=C(Nc1ccc(N2CCCCCC2)cc1)c1ccccc1Cl,10.8,-139.3,9.1,-106.6,-252.4,3.2,/
Cc1cccc(/C=N/Nc2cc(N3CCOCC3)nc(N3CCOCC3)n2)c1,23.6*,-16.2,12.0,15.1,-19.1,18.9,94.1*
COc1ccc(CNC(=O)Cc2ccc(NC(=O)C3=C(C)OCCS3)cc2)cc1,65.3*,10.2,/,/,-13.1,/,43.0*
CSc1cccc(NS(=O)(=O)c2ccc3c(c2)CCN3C(C)=O)c1,33.4*,41.9,/,/,-4.0,/,19.0
COc1ccc(C(=O)N/N=C/C(Br)=C/c2ccccc2)cc1,-1.8,-44.0,0.6,24.0,-57.9,6.8,/
O=C(Nc1ccccc1SCC1CSc2nc3ccccc3c(=O)n21)c1ccccc1Cl (configuration not stated),59.9*,6.8,-2.9,-0.6,27.4,3.6,26.4*
C=CCN=c1scc(-c2ccc3c(c2)NC(=O)CO3)n1/N=C(\C)c1ccccn1,41.0*,56.6,100.4*,51.6*,/,90.5*,30.8*
N#CCCNS(=O)(=O)c1ccc(C(=O)OCC2CCCCC2)cc1,-3.1,-8.0,/,/,5.1,/,/
CC(C)(C)N(NC(=O)Nc1ccc(Cl)c(Cl)c1)C(=O)c1ccccc1,-5.9,-9.4,-3.2,10.8,15.9,4.8,/
CC(=O)C1=NN(c2ccccc2)C(c2ccc3c(c2)OCO3)N1c1ccc(N2CCOCC2)cc1 (configuration not stated),-3.6,-4.2,0.6,-6.7,-8.1,0.0,/
CCOC(=O)c1[nH]c(C)c(C(=O)c2cc(F)ccc2F)c1C,87.7*,50.6,63.0*,95.1*,73.9*,78.0*,64.6*
CCOC(=O)c1ccccc1NC(=O)COc1cc(=O)n(CC)c2ccccc12,6.7,-32.9,-0.5,4.1,-11.9,-0.5,/
O=C(c1ccco1)N1CCN(Cc2cccc3ccccc23)CC1,26.3*,5.5,/,/,16.8,/,15.7
O=c1c2[nH]c3ccccc3c2ncn1CCC1=CCCCC1,-3.6,-38.1,-0.8,-35.0,-120.7,0.5,/
COc1ccc(COc2cc(-c3cccc(OC)c3)nc3ccc(NC(=O)c4ccc(N(C)C)cc4)cc23)cc1,48.7*,22.9,75.9*,11.0,1.2,74.6*,14.9
CC(C)c1ccc2c(c1)[C@H]1OCC[C@H]1[C@@H](c1cccs1)N2,26.1*,7.8,41.3*,85.8*,13.5,54.5*,65.8*
C=CCNc1ncnc2c1ncn2C1OC(CO)C(O)C1O (configuration not stated),74.0*,16.6,-1.1,9.8,35.8,0.0,49.1*
O=C(Nc1nc(-c2cc(F)ccc2F)cs1)c1cccc(N2C(=O)CCC2=O)c1,/,/,/,/,10.3,/,/
COc1ccc(OC)c(Nc2c3ccccc3nc3ccccc23)c1,45.6*,11.2,/,/,-25.6,/,13.4
SMILES,IEC-6 cytotox,KLF5 inh,Ba/F3 V617F tox,APP transl inh,aSyn UTR inh,BaF3 parental,IEC-6 tox confirm
Cc1cccc(OCCCN2C(=O)C(=O)c3cc(C)ccc32)c1,43.8*,-21.9,3.7,39.5,-19.7,6.5,14.7
CCCCCCCn1ccc(=N)cc1,23.4*,24.9,97.2*,16.3,?,77.3*,32.0*
CC(C)Nc1nc(Oc2cccc(Cl)c2Cl)cc(C(F)(F)F)n1,4.5,-8.7,3.3,2.8,-9.2,10.7,/
Cc1cc(C)c(C(=O)CSc2nc3ccccc3c(=O)[nH]2)cc1C,71.0*,-54.0,-1.8,4.1,13.4,7.4,51.6*
O=C(Nc1ccccc1SCC1CSc2nc3ccccc3c(=O)n21)c1ccccc1 (configuration not stated),49.5*,7.6,-0.8,-5.0,24.6,4.3,32.2*
CN(Cc1ccncn1)C(=O)C1CCC(=O)N(Cc2cccc(C(F)(F)F)c2)C1 (configuration not stated),3.3,-7.9,/,/,10.8,/,/
COc1ccc(/C=C/C(=O)c2cc(F)ccc2OC(=O)c2ccccc2)cc1OC,46.2*,56.0,-0.1,89.5*,67.1*,1.0,37.0*
Cc1nn(-c2cc(N3CCCCC3)ccc2N)c(=O)c2ccccc12,-7.4,-30.7,-7.3,-5.6,-5.2,-2.0,/
COc1ccc(CNC(=O)CN(C(=O)CCC(=O)Nc2nccs2)c2ccc3c(c2)OCO3)cc1,0.1,-7.5,/,/,19.2,/,/
Cn1cc([N+](=O)[O-])c(C(=O)Nc2sc3c(c2C#N)CCC3)n1,91.9*,13.9,/,/,64.2*,/,29.4*
COc1ccc(OC)c(/C(O)=C/C(=O)C(=O)Nc2ccccc2OC)c1,-4.3,-2.0,-1.7,10.1,2.9,7.3,/
COc1ccc(S(=O)(=O)Nc2cc(Cl)ccc2OC)cc1,68.5*,58.8,81.3*,86.9*,44.3,71.9*,52.6*
O=C(C(Cl)Cl)N1c2ccccc2OCC1c1ccccc1 (configuration not stated),37.4*,5.4,5.8,-1.8,-41.6,9.5,15.2
CCOc1ccccc1-n1nnnc1SCC(=O)O,1.3,-28.8,-1.4,/,-1.6,-1.8,/
O=C1C2C3C=CC(C3)C2C(=O)N1CCCCCCN1C(=O)C2C3C=CC(C3)C2C1=O (configuration not stated),-4.5,-43.3,-0.4,12.2,/,7.4,/
COc1ccc2c(c1)C(=O)C(=O)N2CC1COc2ccccc2O1 (configuration not stated),82.8*,11.5,/,/,-23.1,/,8.8
COCCN(CC(=O)NCC1CCCO1)C(=O)CCC(=O)Nc1cc(C)ccn1 (configuration not stated),-3.1,-38.4,0.2,12.7,6.6,3.1,/
c1csc(-c2nc3c4ccccc4c4ccccc4c3[nH]2)c1,24.2*,-13.8,7.9,7.3,-72.9,10.2,23.1*
c1ccc(CSc2nnc3ccc(-c4ccncc4)nn23)cc1,4.5,-8.1,3.5,-10.0,0.2,2.7,/
N#C/C(=C\c1ccc([N+](=O)[O-])cc1)c1ccccn1,13.2,-144.9,1.1,-25.1,-120.9,0.5,/
CCNC(=S)N/N=C(\C)c1cccc(OC)c1,-3.9,-34.8,-3.2,-8.0,-24.3,4.9,/
COc1cc(-c2noc(C)c2-c2ccc3[nH]ccc3c2)cc(OC)c1OC,89.0*,41.1,/,/,-10.5,/,59.9*
CCC(=O)NC(c1ccc(OC)cc1)c1c(O)ccc2ccccc12 (configuration not stated),23.1*,13.6,1.7,15.6,49.2,1.8,9.0
